Reference: PubChem BioAssay (Tox21)
Inconclusive results are not listed. The source made the active and inactive calls. The call rests on the fitted dose curve. Starred links: 1 amine or outer side, 2 acyl side, 3 side chain; linkers in the order of their positions; H or OH if unused. Positions of bridges follow the written chain, without caps; N, C: chain ends. Non-standard residues stand in square brackets, D forms with d. Residues, ends and D or L forms follow the SMILES beside them. *: point of attachment. X5 = NC1=N[C@@H]([C@H](N[*:1])C(=O)[*:2])C[C@H](O)N1; ΔAla(Z-3-ureido) = NC(=O)N/C=C(\N)C(=O)O; β3hOrn = NCCC[C@H](N)CC(=O)*; Dap = NC[C@H](N)C(=O)O

These compounds were tested on thyroid hormone receptor (rat, GH3 cells) (assay: qHTS assay to identify small molecule agonists of the thyroid receptor (TR) signaling pathway (AID 743066)). Conditions: GH3.TRE-Luc cells, TR agonist luciferase, 24 h; series mostly up to 83.9 µM; activation: at the top concentration.
On the % scale 0 is the no-effect control and ±100 the full control effect.

| SMILES | activation |
| --- | --- |
| CCCN(CC)C(CC)C(=O)Nc1c(C)cccc1C (centres undefined) | -0.774% (inactive) |
| Cc1ccc(/C(=C\CN2CCCC2)c2cccc(/C=C/C(=O)O)n2)cc1 | -0.527% (inactive) |
| CN[C@@H]1[C@@H](O)[C@@H](O[C@@H]2[C@@H](O)[C@H](OC3OC(CN)=CCC3N)[C@@H](N)C[C@H]2N)OC[C@]1(C)O (some centres undefined) | -0.794% [at 39.4 µM] (inactive) |
| Cn1cc(NC(=O)c2cc(NC(=O)c3cc(NC=O)cn3C)cn2C)cc1C(=O)NCCC(=N)N | 1.56% (inactive) |
| CS(=O)(=O)Nc1cc2occ(NC=O)c(=O)c2cc1Oc1ccccc1 | 2.3% (inactive) |
| O=c1[nH]cnc2[nH]cc(CN3CCCCC3)c12 | 1.02% (inactive) |
| C[C@]12C=CC(=O)C=C1CC[C@@H]1[C@@H]2[C@@H](O)C[C@@]2(C)[C@H]1CC[C@]2(O)C(=O)COC(=O)CCC(=O)O | -0.084% (inactive) |
| CNC[C@@H]1CC[C@@H](N)[C@@H](O[C@H]2[C@H](O)[C@@H](O[C@H]3OC[C@](C)(O)[C@H](NC)[C@H]3O)[C@H](N)C[C@@H]2N)O1 | 0.611% (inactive) |
| C=C1CC2C3CCC4=CC(=O)C=C[C@]4(C)[C@@]3(F)[C@@H](O)C[C@]2(C)[C@@]1(O)C(=O)COC(C)=O (some centres undefined) | -1.51% (inactive) |
| O=C(NOC[C@H](O)CO)c1ccc(F)c(F)c1Nc1ccc(I)cc1F | -6.25% (inactive) |
| NCCC(=O)[N-][C@@H](Cc1cnc[nH]1)C(=O)O.[Zn] | 0.14% (inactive) |
| OCC(O)COc1ccc(Cl)cc1 (centres undefined) | 0.866% (inactive) |
| C[C@H]1C[C@H]2[C@@H]3CCC4=CC(=O)C=C[C@]4(C)[C@@]3(F)[C@@H](O)C[C@]2(C)[C@@]1(O)C(=O)CCl | -6.49% (inactive) |
| CCN(CC)c1ccc(N=Nc2ccc(S(=O)(=O)N(C)C)cc2)c(S(=O)(=O)NCC[n+]2ccccc2)c1 | -2.41% (inactive) |
| CCC(C)C(C(=O)OCC[N+](C)(CC)CC)c1ccccc1 (centres undefined) | -0.703% (inactive) |
| Cc1c(O)cc2c(c1C)O[C@](C)(CCC[C@H](C)CCC[C@H](C)CCCC(C)C)CC2 | -0.198% (inactive) |
| c1ccc2c(CCC3CCNCC3)c[nH]c2c1 | -6.67% (inactive) |
| Cc1ccccc1CNc1ncnc2c1ncn2[C@@H]1O[C@H](CO)[C@@H](O)[C@H]1O | 0.353% (inactive) |
| CC(=O)OCC(=O)[C@@]1(O)[C@H](C)C[C@H]2[C@@H]3C[C@H](F)C4=CC(=O)C=C[C@]4(C)[C@H]3[C@@H](O)C[C@@]21C | -1.4% (inactive) |
| CC(C)(C)CC(=O)OCC(=O)[C@@]12OC(C)(C)O[C@@H]1C[C@H]1[C@@H]3CCC4=CC(=O)C=C[C@]4(C)[C@@]3(F)[C@@H](O)C[C@@]12C | -0.387% (inactive) |

| SMILES | activation |
| --- | --- |
| CC(=O)N[C@@H](CC(=O)N[C@@H](CCC(=O)O)C(=O)O)C(=O)O | 3.1% (inactive) |
| C=C1c2c(Cl)ccc(O)c2C(O)=C2C(=O)[C@]3(O)C(O)=C(C(N)=O)C(=O)[C@@H](N(C)C)[C@@H]3[C@@H](O)[C@H]12 | -0.0952% [at 39.4 µM] (inactive) |
| CCCCCCCCCCCCCCCC(=O)OC[C@@H](COP(=O)([O-])OCC[N+](C)(C)C)OC(=O)CCCCCCCCCCCCCCC | 0.577% (inactive) |
| C[N+](C)(CCCCCC[N+](C)(C)C1c2ccccc2-c2ccccc21)C1c2ccccc2-c2ccccc21 | 0.0673% (inactive) |
| Cc1cc(Nc2ccccc2C(=O)O)ccc1Cl | -6.41% (inactive) |
| NCCC[C@H](N)CC(=O)N[C@H]1CNC(=O)[C@H]([C@H]2C[C@H](O)NC(N)=N2)NC(=O)/C(=C/NC(N)=O)NC(=O)[C@H](CO)NC(=O)[C@H](CO)NC1=O (β3hOrn-[Dap]SS[ΔAla(Z-3-ureido)][X5]; lactam 1-C) | -0.0269% (inactive) |
| CCCCCCCCCCCCCCCCCC(=O)OCCO | -1.75% (inactive) |
| CO[C@H]1[C@@H](O)[C@H](N)[C@@H](O[C@H]2O[C@H]([C@H](C)N)CC[C@H]2N)[C@H](O)[C@@H]1N(C)C(=O)CN | 0.34% (inactive) |
| CCCC(=O)Nc1ncnc2c1ncn2[C@@H]1O[C@@H]2COP(=O)(O)O[C@H]2[C@H]1OC(=O)CCC | 1.47% (inactive) |
| CN(CCO)CC(O)Cn1cnc2c1c(=O)n(C)c(=O)n2C (centres undefined) (tested in a mixture with another compound) | -0.8% (inactive) |
| CCOC(=O)[C@H](CCc1ccccc1)N[C@H]1CCCN2CCC[C@@H](C(=O)O)N2C1=O | -0.0212% (inactive) |
| C[C@]12CC[C@@H]3c4ccc(OS(=O)(=O)O)cc4CC[C@H]3[C@@H]1CCC2=O | 2.62% (inactive) |
| O=C[C@H](O)[C@@H](O)[C@H](O[C@H]1O[C@H](CO)[C@@H](O[C@H]2O[C@H](CO)[C@@H](O)[C@H](O)[C@H]2O)[C@H](O)[C@H]1O)[C@H](O)CO | 0.18% (inactive) |
| CC(=O)OC[C@H]1O[C@@H](O[C@H]2[C@H](O)[C@@H](OC(=O)c3ccccc3C(=O)O)[C@H](O)O[C@@H]2COC(C)=O)[C@H](O)[C@@H](OC(=O)c2ccccc2C(=O)O)[C@@H]1O | -0.205% (inactive) |
| CS(=O)(=O)OCCCNCCCOS(C)(=O)=O | 1.2% (inactive) |
| CN=C(NC)NCc1ccccc1 | 0.0717% (inactive) |
| CC1(C)S[C@@H]2[C@H](NC(=O)C(C(=O)Oc3ccc4c(c3)CCC4)c3ccccc3)C(=O)N2[C@H]1C(=O)O (some centres undefined) | -1.41% (inactive) |
| CS(=O)(=O)NC(=O)CCC/C=C\C[C@H]1C(=O)C[C@@H](O)[C@@H]1/C=C/[C@H](O)COc1ccccc1 | 0.147% (inactive) |
| COc1cc(S(C)=O)ccc1-c1nc2ncccc2[nH]1 (centres undefined) | 0.343% (inactive) |
